Compound activity (PubChem BioAssay)
Shown are actives, neighbours in structure and some others; about 3.6% of the full set was active somewhere.
S16 F2sN tox: Cell viability qHTS assay in S16 Pmp22-F2sN cells | S16 Pmp22-F2sN Schwann cells viability, CellTiter-Glo, 24 h | Potency, µM (titrated, usually from 57.5 µM), most hits filed as cytotoxic | hit rate 0.48% among 43,000 | AID 1508642, 2021; also: nearly all actives have a fitted effect of over 65% in size
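Rat S16 Schwann reporter line, 24 h treatment with library compounds delivered at 23 nL per well. Cell viability by CellTiter-Glo luminescence.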
mTORC1 inh: Acumen qHTS Assay for Inhibitors of the mTORC1 Signaling Pathway in MEF (Tsc2-/-, p53-/-) Cells: Sytravon | Tsc2-/- p53-/- MEF, phospho-rpS6 immunofluorescence/PI, 24 h | Potency, µM (highest dose often 38.3 µM), actives largely listed as inhibitors | hit rate 0.78% among 44,000; also: nearly all actives have a fitted effect of over 50% in size
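Read-out: phospho-S6 Alexa-488 intensity over PI intensity per well, scored as % active cells using thresholds from rapamycin (7.5 nM) and DMSO controls. Tsc2-/-, p53-/- MEFs exposed to compound for 24 h; PI cell count recorded as viability.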
HTT prom inh: Primary qHTS for Identification of Small Molecule Inhibitors of Huntingtin Promoter Activity; Potency, µM (doses to about 57.5 µM), hits mostly inhibitors; hit rate 0.93% among 48,000; AID 1508623, 2021; HEK293 HTT promoter firefly luciferase reporter, 24 h; also: nearly all actives have a fitted effect of over 50% in size
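Firefly luciferase signal from promoter-reporter HEK293 cells was scaled between vehicle (0%) and zero RLU (-100%). Compounds were tested at final concentrations of up to 57.5 uM over 24 h at 37 degrees C. PTC124 at 50 uM final served as control inhibitor.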
HTT-AS act: Primary qHTS for Identification of Small Molecule Activators of Huntingtin-Antisense Promoter Activity; HEK293 HTT-AS promoter firefly luciferase reporter, 24 h; response scale: percent change from vehicle, -100% = no light; Potency, µM (series often up to 57.5 µM), actives largely listed as activators; hit rate 0.24% among 48,000; also: nearly all actives have a fitted effect of over 55% in size
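Luminescence was read after Dual-Glo reagent and a 10 min room-temperature incubation. Values were normalized to vehicle (0% activity) and zero RLU (-100% activity). Reporter HEK293 cells had been exposed to compounds (up to 57.5 uM final) for 24 h.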
PMP22 txn: Cell-based coincidence reporter assay to measure PMP22 gene transcription in S16 Pmp22-F2sN cells - Primary screen. S16 Pmp22-F2sN Schwann cells (luciferase reporters placed in the Pmp22 gene), FLuc/NLuc coincidence luminescence, 24 h. Potency, µM (titrated, usually from 57.5 µM), actives largely listed as inhibitors. hit rate 2% among 43,000. AID 1508649, 2021; active = clear falling dose curves in both reporters; inconclusive = both reporters move, but less clearly or upward; inactive = either reporter flat; the % is the NLuc reporter signal
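Luminescent read-out of sequential FLuc and NLuc signals from a reporter embedded in the Pmp22 3' UTR of S16 Schwann cells, taken after 24 h compound exposure at 37C; compounds reducing both signals score as inhibitors of expression.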
Large screens that a line does not name were inactive. Unless noted, calls follow the shape of the dose curve; as a rule, active = well fitted curve in the direction sought with a large enough effect; inconclusive = small, poorly fitted or top-dose-only effect, or another doubt; inactive = no such curve, though single readings can be large; an effect the other way counts as inactive or inconclusive.

COc1cc2cc(CNc3ccc(C)cc3)c(=O)n(CC(=O)Nc3ccc(F)cc3F)c2cc1OC	mTORC1 inh 5.21µM, HTT-AS act inconclusive
O=C(CSc1nncn2c1cc1occc12)Nc1ccc(F)c(Cl)c1	none
CCCNC(=O)c1ccc(-n2c(-c3ccccc3)cc3c2CCCCC3)cc1	PMP22 txn inconclusive
COc1cc(NC(=O)CCc2c(C)nc3cc(-c4ccccc4)nn3c2C)cc(OC)c1OC	HTT prom inh 3.98µM, PMP22 txn inconclusive
COc1cc2nc(-c3cc(F)ccc3O)nc(N[C@@H]3CNC[C@@H]3C(C)(C)O)c2cc1OC	HTT prom inh inconclusive (no result: S16 F2sN tox, mTORC1 inh, PMP22 txn)
CCC1=C(c2ccc(C)cc2)S(=O)(=O)N=C1N1CCC(C(=O)NCCc2ccc(Cl)cc2)CC1	S16 F2sN tox inconclusive, HTT prom inh 20µM, PMP22 txn inconclusive
CC1(COc2ccc3c(c2)ncn3-c2ccc3cccc(N4CCC(N)CC4)c3n2)COC1	HTT prom inh inconclusive (no result: S16 F2sN tox, mTORC1 inh, PMP22 txn)
CCS(=O)(=O)c1ncc(Cl)c(C(=O)NCc2ccc(OC)cc2)n1	S16 F2sN tox 2.82µM, mTORC1 inh 3.69µM, HTT prom inh inconclusive, PMP22 txn 6.48µM
Cc1ccc(C)c(CN2C(=O)c3ccccc3S(=O)c3ccc(C(=O)N(C)Cc4ccccc4)cc32)c1 (stereo not drawn)	HTT prom inh inconclusive, PMP22 txn inconclusive
COc1ccc(N2CCN(C(=O)CCc3c(C)nc4cc(-c5ccc(Cl)cc5)nn4c3C)CC2)cc1	HTT prom inh 0.316µM
CCOC(=O)c1cc(-c2ccccc2)n(CCC(=O)Nc2ccc(Cl)c(C(F)(F)F)c2)c1C	S16 F2sN tox inconclusive, HTT prom inh 22µM, PMP22 txn inconclusive
Cc1cc(SCc2sc(-c3ccc(C(F)(F)F)cc3)nc2C)ccc1OCC(=O)O	none (no result: S16 F2sN tox, mTORC1 inh, PMP22 txn)
COc1cccc(NC(=O)c2cc3c(-c4ccc(Cl)cc4)nn(C)c3s2)c1	HTT prom inh inconclusive
COc1ccc(C(=O)NC(c2ccccc2Cl)c2cc(Cl)c3cccnc3c2O)cc1 (stereo not drawn)	S16 F2sN tox 3.16µM, mTORC1 inh inconclusive, HTT prom inh 8.91µM, PMP22 txn inconclusive
COc1ccc(-c2noc(N3CCC(C(=O)Nc4cccc(C)c4C)CC3)n2)cc1	HTT prom inh 2.8µM, PMP22 txn inconclusive
Cc1ccccc1Oc1nc2ccccn2c(=O)c1/C=C(\C#N)c1nc2ccccc2[nH]1	mTORC1 inh 9.3µM
CCc1ccc(NC(=O)c2sc3nc(C)c(Cl)c(C)c3c2N)cc1	HTT-AS act 2.5µM, PMP22 txn inconclusive
CCOC(=O)c1[nH]c(C)c(C(=O)NCCc2ccccc2)c1C	HTT-AS act 7.9µM
CSc1ccc(CNC(=O)C2CCCN(S(=O)(=O)N(C)c3ccc(F)cc3)C2)cc1 (stereo not drawn)	HTT prom inh 22µM
Cc1ccc(NC(=O)C2CCN(c3nc(-c4ccc(C(C)C)cc4)no3)CC2)c(Cl)c1	HTT prom inh 0.1µM
CC1(C)C(N(O)C(=O)Nc2ccc(Cl)cc2)N(c2ccc(Cl)cc2)C(=O)N1CC(=O)NN=CC=Cc1ccc([N+](=O)[O-])o1 (stereo not drawn)	HTT prom inh inconclusive (no result: S16 F2sN tox, mTORC1 inh, PMP22 txn)
Cc1cccc2c1CC[C@H](CN1CCC(c3c(Cl)cccc3Cl)CC1)C[C@@H]2O	none (no result: S16 F2sN tox, mTORC1 inh, PMP22 txn)
CCS(=O)(=O)N1CCc2cc(C(=O)NCCc3ccccc3)ccc21	HTT-AS act inconclusive
CCS(=O)(=O)c1ncc(Cl)c(C(=O)N2CCN(c3ccc(OC)cc3)CC2)n1	S16 F2sN tox 7.94µM, mTORC1 inh 3.29µM, HTT prom inh inconclusive, PMP22 txn 6.58µM
Cc1cc(C)cc(Oc2nc3c(C)cccn3c(=O)c2/C=C(\C#N)c2nc3ccccc3[nH]2)c1	PMP22 txn inconclusive
COc1ccc(Oc2nc3c(C)cccn3c(=O)c2/C=C(\C#N)c2nc3ccccc3[nH]2)cc1	mTORC1 inh 13µM
O=C(O)Cn1nnc(-c2cc(N3CCC(Oc4cc(F)ccc4Br)CC3)no2)n1	HTT prom inh inconclusive (no result: S16 F2sN tox, mTORC1 inh, PMP22 txn)
CCOc1ccc(NC(=O)CCc2c(C)nc3cc(-c4ccc(Cl)cc4)nn3c2C)cc1	HTT prom inh inconclusive
